Test [1] in a line: qHTS drug screen for cell cycle checkpoint inhibitors in PARPi-resistant BRCA-mutant ovarian cancer cell lines. (AID 1963452; calls by dose curve). Conditions: PEO1/OlaR viability, CellTiter-Glo luminescence, 96 h, stronger effect = lower value. Summed up:
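PEO1, PEO4 and PEO1/OlaR ovarian cancer cells, 600 per well, exposed 96 h at 37C to a dilution series. Viability read by CellTiter-Glo luminescence, normalized to DMSO and empty wells; activity summarized as Z-AUC.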
In general terms: qHTS replaces the single test concentration by a dilution series.

Test [2] in a line: qHTS profiling for inhibitors of Plasmodium falciparum proliferation (AID 504749).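 For activity, negative = inhibition: 0% = DMSO vehicle and full inhibition = artemisinin control.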 Note: nearly all actives have a fitted effect of over 60% in size. Note: potency is the fitted concentration of half-maximal effect. The note with it: P. falciparum in erythrocytes, SYBR Green DNA, 72 h. In short, it runs like this: (§1)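 P. falciparum-infected erythrocytes (0.3% parasitemia, 2.5% hematocrit final) were exposed to compounds for 72 h at 37 C in 5% CO2, then lysed with SYBR Green buffer overnight at room temperature; parasite DNA fluorescence was normalized to artemisinin and DMSO controls.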

In test [3] the test system is 3D7. The description is as above. The note with it: P. falciparum in erythrocytes, SYBR Green DNA, 72 h; series mostly up to 28.7 µM. Summed up:
as §1

The subject of test [4] is 7G8. The description is as above. The note with it: P. falciparum in erythrocytes, SYBR Green DNA, 72 h; series mostly up to 28.7 µM. Summed up:
as §1

Test [5] relates to AA1029. The test is described as above. Conditions: P. falciparum in erythrocytes, SYBR Green DNA, 72 h; series mostly up to 28.7 µM. Summed up:
as §1

Test [6] concerns AS120. The test is described as above. The note with it: P. falciparum in erythrocytes, SYBR Green DNA, 72 h; series mostly up to 28.7 µM. Summed up:
as §1

Test [7] has as its system ATS189. The description is as above. The note with it: P. falciparum in erythrocytes, SYBR Green DNA, 72 h; series mostly up to 28.7 µM. Summed up: as §1
Test [8] has as its system ATS95. The description is as above. Conditions: P. falciparum in erythrocytes, SYBR Green DNA, 72 h; series mostly up to 28.7 µM. Summed up: as §1
Test [9] has as its system C2A. The description is as above. Conditions: P. falciparum in erythrocytes, SYBR Green DNA, 72 h; series mostly up to 28.7 µM. Summed up:
as §1

Where [10] appears, read: measured here: PEO1 parental Z-AUC.
Setting [11] is: at 12.8 µM (top of the series), parasite line A.
Where [12] appears, read: at 12.8 µM (top of the series), parasite line B.
[13] abbreviates: at 28.7 µM (top of the series), parasite line A.
Where [14] appears, read: at 28.7 µM (top of the series), parasite line B.

Inconclusive results are not listed. Calls of active or inactive are those of the source. Unless noted, calls come from the whole dose curve; as a rule, active = well fitted inhibition curve with a large enough effect; inconclusive = small, poorly fitted or top-dose-only effect; inactive = flat fitted curve, though single readings scatter.

Take `CN[C@H](CC(C)C)C(=O)N[C@H]1C(=O)N[C@@H](CC(N)=O)C(=O)N[C@H]2C(=O)N[C@H]3C(=O)N[C@H](C(=O)N[C@H](C(=O)O)c4cc(O)cc(O)c4-c4cc3ccc4O)[C@H](O)c3ccc(c(Cl)c3)Oc3cc2cc(c3O[C@@H]2O[C@H](CO)[C@@H](O)[C@H](O)[C@H]2O[C@H]2C[C@](C)(N)[C@H](O)[C@H](C)O2)Oc2ccc(cc2Cl)[C@H]1O`: the Z-AUC in [1] was -0.534 (inactive); in test [1] (setting [10]) it was -0.325; in test [1] (measured here: PEO4 Z-AUC), -1.21.
Consider `O=C1NC(=O)/C(=C/c2ccc(-c3ccc(F)cc3O)o2)S1`, for which the Z-AUC was -1.15 (inactive) in test [1], -0.562 in test [1] (setting [10]) and -0.191 in test [1] (measured here: PEO4 Z-AUC).
As to `C[N+]1(C)C2CC(OC(=O)[C@H](CO)c3ccccc3)CC1C1OC12` (stereo partly drawn), the Z-AUC in test [1] is 1.57 (inactive); in test [1] (setting [10]) it was 1.91; in test [1] (measured here: PEO4 Z-AUC), 2.01.
As to `Cc1c(Nc2ncccc2C(=O)O)cccc1C(F)(F)F`, the results for the activity, negative = inhibition in test [2] (setting [11]) and in test [2] (setting [12]) were 7.85% (inactive) and -2.62% (inactive), respectively. Besides, the Potency entry in test [3], in test [4], in test [5], in test [6], in test [7] and in [8] was “inactive” in each case. In test [9], the Potency entry is “inactive”.
In the case of `CC[C@H]1OC(=O)[C@H](C)[C@@H](O[C@H]2C[C@@](C)(OC)[C@@H](O)[C@H](C)O2)[C@H](C)[C@@H](O[C@@H]2O[C@H](C)C[C@H](N(C)C)[C@H]2O)[C@](C)(O)C[C@@H](C)C(=O)[C@H](C)[C@@H](O)[C@]1(C)O`, the Z-AUC in test [1] was 1.12 (inactive); in test [1] (setting [10]) it was 0.909; in test [1] (measured here: PEO4 Z-AUC), 1.27.
Take `Nc1ccc(C(=O)O)c(O)c1`: the activity, negative = inhibition in [2] (setting [13]) was 9.01% (inactive); in [2] (setting [14]) it was -22.6% (inactive). The Potency result in test [3], in test [4], in test [5], in test [6], in [7] and in test [8] was “inactive” throughout. In addition, the Potency result in test [9] was “inactive”.
With `Oc1cc(O)cc(/C=C/c2ccc(O)c(O)c2)c1`, the Z-AUC in test [1] is 1.52 (inactive); in test [1] (setting [10]), 0.906; in test [1] (measured here: PEO4 Z-AUC) it was 0.317.
In the case of `O=C(O)/C=C/C(O)c1ccc(Cl)cc1` (stereo not drawn), the figures for the activity, negative = inhibition in [2] (setting [13]) and in test [2] (setting [14]) were 0.108% (inactive) and 10.3% (inactive), respectively. For the same molecule, the Potency result in [3], in test [4], in [5], in test [6], in [7] and in test [8] was “inactive” in each case. For the same molecule, the Potency entry in test [9] is “inactive”.
Consider `O=C(O)Cc1ccc(-c2ccccc2)cc1`, for which the results for the activity, negative = inhibition in test [2] (setting [11]) and in [2] (setting [12]) were 2.72% (inactive) and -2.57% (inactive), respectively. Moreover, the Potency entry in [3], in test [4], in [5], in test [6], in test [7] and in test [8] was “inactive” each time. In addition, the Potency entry in test [9] is “inactive”.
For `CCCCCCCCCCCC(=O)[O][Sn]([CH2]CCC)([CH2]CCC)[O]C(=O)CCCCCCCCCCC`, the activity, negative = inhibition is -9.86% (inactive) in [2] (setting [13]) and -5.91% (inactive) in test [2] (setting [14]). Further, the Potency result in test [3], in [4], in [5], in [6], in test [7] and in test [8] was “inactive” in each case. The Potency result in [9] was “inactive”.
Take `[O-][n+]1ccccc1SSc1cccc[n+]1[O-]`: the Potency in [2] (parasite line A), in test [2] (parasite line B), in [3], in test [4], in test [5] and in [6] was 0.891 µM (active) throughout. For the same molecule, the Potency in [7] was 1.12 µM (active); in test [8], 0.891 µM (active); in test [9], 0.891 µM (active).
On to `COc1cc2c3cc1Oc1cc(ccc1O)C[C@@H]1c4c(cc(OC)c(O)c4Oc4ccc(cc4)C[C@@H]3N(C)CC2)CC[N+]1(C)C`, for which the activity, negative = inhibition in test [2] (setting [13]) was 5.03% (inactive); in [2] (setting [14]), 8.98% (inactive). The Potency result in [3], in test [4], in [5], in [6], in test [7] and in [8] was “inactive” in each case. Besides, the Potency result in test [9] was “inactive”.
